From PubChem BioAssay
AHR activator – AHR activators, primary screen, cell-based, luminescence, luciferase reporter, human | AID 2796, 2010 | AHR-responsive luciferase reporter cells | activation, % at 5 µM | 320,000 tested, 2.5% active | Aryl hydrocarbon receptor (Homo sapiens), P35869; in the data active = activation above about 47%
A1 inh – caspase 3/7 activation in MEF A1-2A-BIM cells, primary screen, A1 inhibitor project, cell-based, luminescence, HTS; caspase activation, % (concentration not given with the values); 330,000 tested, 0.066% active; Caspase-Glo 3/7 luminescence, 3 h; percent of clofoctol response, vehicle zero;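 active = over half of replicate activation scores above 10%, or exactly half above 10 with the replicate mean above 10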
Efflux pump inh – inhibitors of Candida efflux pumps in yeast, primary screen, S. cerevisiae, Nile Red, multiplex; S. cerevisiae Candida pump triplex; inhibition, % at 10 µM; 330,000 tested, 0.44% active; AID 485275, 2010;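 active = plate passing quality check with inhibition over a set limit, or well fluorescence over plate mean plus 4 SD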;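 note: Nile Red retained in pooled yeast measured as flow cytometry median fluorescence; higher means more Nile Red kept so more efflux inhibition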
VLA-4 inh – inhibition in human VLA-4 binding assay, primary screen, VLA-4 allosteric modulator project, MLPCN library, flow cytometry, VLA-4 expressing cells; Integrin alpha-4 (Homo sapiens), P13612; ligand binding flow cytometry; inhibition, % (about 7 µM as worked out from the volumes in the protocol); 330,000 tested, 0.2% active; AID 2557, 2010; in the data active = inhibition above about 50%
Mot1-301 SUMO – yeast Mot1-301 growth rescue at high temperature, primary screen, SUMOylation pathway inhibitor project, S. cerevisiae, ATP luminescence, 38.5C. S. cerevisiae Mot1-301 growth rescue; percent above DMSO median, 100 means doubled. growth rescue, % at 18.8 µM. 320,000 tested, 1% active. AID 2716, 2010;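 active = every valid replicate shows activation above 250% relative to neutral control wells; inactive = the rest, any valid replicate at or below 250%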
ALR H2O2 inh – inhibitors of human ALR sulfhydryl oxidase, primary screen, biochemical, H2O2 detection, HRP-luminol luminescence, single point. FAD-linked sulfhydryl oxidase ALR (Homo sapiens), P55789. purified ALR, DTT oxidation. inhibition, % (test concentration not listed). 290,000 tested, 3.8% active. AID 485317, 2010;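 active = mean replicate inhibition above about 79%, with every replicate also reaching it, limit read from the data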
Target sequence (P55789 whole entry, looked up): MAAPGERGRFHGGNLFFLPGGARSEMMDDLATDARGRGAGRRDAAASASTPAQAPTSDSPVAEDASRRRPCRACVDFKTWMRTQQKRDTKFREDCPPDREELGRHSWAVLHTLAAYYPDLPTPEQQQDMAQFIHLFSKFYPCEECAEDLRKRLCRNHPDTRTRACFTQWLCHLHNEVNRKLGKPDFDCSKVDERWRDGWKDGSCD
Numbers stand for hits; n = inactive; u = inconclusive; x = no result shown. The list is not random: actives were taken first. Their share in the collection is about 7.2%.

SMILES	AHR activator	A1 inh	Efflux pump inh	VLA-4 inh	Mot1-301 SUMO	ALR H2O2 inh
CNCc1ccccc1Sc1ccc(OC)c(OC)c1	n	n	n	n	n	n
CCOc1ccc(C(=O)CCC(=O)N2CCC(C(=O)OC)CC2)cc1	n	n	n	n	n	n
Cc1cc2nc(-c3ccc(SCC(=O)N4CCOCC4)nc3)[nH]c2cc1C	60	n	n	n	n	u
CC(=O)Nc1cccc(NC(=O)CSc2nnnn2Cc2ccccc2)c1	n	n	n	n	n	99
Cc1nc(N)sc1C(=O)N/N=C/c1ccc([N+](=O)[O-])cc1	n	n	n	n	n	n
O=S(=O)(NCc1ccncc1)c1ccc(Br)s1	n	n	n	n	n	n
Cc1oc2cc(O)ccc2c(=O)c1Oc1ccccc1Br	59	n	n	n	n	n
COc1ccc(Cc2nnc(NC(=O)C3CCN(C(=O)c4ccco4)CC3)s2)cc1	n	n	n	n	n	n
CN(C(=O)c1nn(C)c2c1CSc1ccccc1-2)c1ccccc1Cl	n	n	n	n	n	n
CCn1c(N)c(C(=O)NCc2cccnc2)sc1=S	n	n	n	n	n	99
CCN(CC(=O)Nc1ccccc1C(F)(F)F)C(=O)CN1C(=O)NC(C)(c2ccccc2)C1=O (centres undefined)	n	n	n	n	n	n
COc1ccc(NC(=O)CSc2nnc(CCC(=O)O)c(=O)n2N)cc1	n	n	n	n	n	98.0
Cc1ccc(C)c(S(=O)(=O)Nc2ccc(C(=O)N3CCCCC3)cc2)c1	n	n	n	n	n	n
CNC(=O)c1ccccc1NC(=O)c1ccco1	n	n	n	n	n	n
Cc1n[nH]c(C)c1Sc1ccccc1[N+](=O)[O-]	n	n	n	n	n	n
CN(C)c1ccc(NC(=O)c2ccc(N3CCOCC3)nc2)cc1	n	n	n	n	n	100
COc1ccc(Cl)cc1C(=O)CSc1nc(N)cc(N)n1	n	n	n	n	n	94
Cc1ccc(C(C[N+](=O)[O-])c2c(-c3ccccc3O)[nH][nH]c2=O)cc1 (centres undefined)	n	n	n	n	271.6	86.0
CCOC(=O)c1cnc(-c2ccccc2)nc1N	n	n	n	n	n	n
COc1ccccc1NC(=O)CSc1nc(O)cc(=O)n1-c1ccccc1OC	n	n	n	n	n	n
Cc1c(C(=O)NCc2cccnc2)sc2nc(-c3ccc(F)cc3)cn12	n	n	n	n	n	n
COc1ccccc1N1CCN(CC(=O)Nc2ccccc2C(=O)NCCc2ccccc2)CC1	63	x	n	n	x	x
CC(NC(=O)CCCCCNC(=O)N1CCn2c1nc1ccccc12)c1ccccc1 (centres undefined)	n	n	n	n	n	92
S=c1[nH]nc(Cc2noc3ccccc23)n1-c1ccc(Cl)cc1	n	n	n	n	n	92
CS(=O)(=O)N1CCN(c2ccccc2NC(=O)c2ccc3ccccc3c2)CC1	n	n	n	n	n	n
SMILES	AHR activator	A1 inh	Efflux pump inh	VLA-4 inh	Mot1-301 SUMO	ALR H2O2 inh
Cc1ccccc1NC(=O)c1sc(NC(=O)COc2ccccc2)c(C#N)c1C	n	n	n	n	n	n
CCN1CCN(C(=O)CSc2nc(N)cc(N)n2)CC1	n	n	n	n	n	n
COc1ccc(CC(=O)N2CCN=C2SCc2cccc([N+](=O)[O-])c2)cc1	n	n	n	n	x	99
COc1ccc(NC(=O)CSc2nnc(-c3ccccc3C)n2N)cc1	n	n	n	n	n	99.3
COc1ccc(NC2CCCN(C(=O)CCCN3CCCCC3=O)C2)cc1 (centres undefined)	n	n	n	n	n	99
CCc1ccc2nc(N(CCCN(C)C)C(=O)c3ccc(S(=O)(=O)N4CCc5ccccc5C4)cc3)sc2c1	n	23.8	n	n	n	n
